Data reported in PubChem BioAssay (EPA / NIEHS).
Inconclusive results are not listed. Active and inactive are the calls of the source. Rule for the calls: active = hit-call score of the fitted dose curve at least 0.9, where 1 is the maximum; inconclusive = response in the unintended direction; inactive = score below 0.9.

Tests used:
[1] = target: human Leukotriene B4 Receptor 1 (LTB4-BLT1), LTB4R (gene 1241) (UniProt Q15722); assay: NVS_GPCR_hLTB4_BLT1: NovaScreen (NVS) G Protein-Coupled Receptor Assay for human Leukotriene B4 Receptor 1 (LTB4-BLT1) (AID 2283271)
Chain of human Leukotriene B4 Receptor 1 (LTB4-BLT1), LTB4R (gene 1241) (Q15722 whole entry, looked up): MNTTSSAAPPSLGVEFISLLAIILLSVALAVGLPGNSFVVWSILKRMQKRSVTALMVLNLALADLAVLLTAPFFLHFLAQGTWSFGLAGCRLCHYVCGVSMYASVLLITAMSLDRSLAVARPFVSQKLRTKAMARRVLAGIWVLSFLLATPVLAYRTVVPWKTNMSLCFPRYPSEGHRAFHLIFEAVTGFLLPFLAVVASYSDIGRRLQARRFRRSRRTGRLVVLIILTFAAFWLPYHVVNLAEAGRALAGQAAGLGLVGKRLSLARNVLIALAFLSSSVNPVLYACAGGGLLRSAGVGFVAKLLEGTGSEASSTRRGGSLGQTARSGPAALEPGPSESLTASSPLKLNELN
How it was run: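 Radioligand displacement binding on receptor extracted from human neutrophils, cell-free, 1 h after dosing; filter-based scintillation counting. Primary screen in duplicate at 25 uM, actives retested in concentration-response up to 50 uM; loss of signal versus DMSO.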

[2] = target: human Adrenergic, Beta 3 Receptor (Adrb3), ADRB3 (gene 155) (UniProt P13945); assay: NVS_GPCR_hAdrb3: NovaScreen (NVS) G Protein-Coupled Receptor Assay for human Adrenergic, Beta 3 Receptor (Adrb3) (AID 2283262)
Chain of human Adrenergic, Beta 3 Receptor (Adrb3), ADRB3 (gene 155) (P13945 whole entry, looked up): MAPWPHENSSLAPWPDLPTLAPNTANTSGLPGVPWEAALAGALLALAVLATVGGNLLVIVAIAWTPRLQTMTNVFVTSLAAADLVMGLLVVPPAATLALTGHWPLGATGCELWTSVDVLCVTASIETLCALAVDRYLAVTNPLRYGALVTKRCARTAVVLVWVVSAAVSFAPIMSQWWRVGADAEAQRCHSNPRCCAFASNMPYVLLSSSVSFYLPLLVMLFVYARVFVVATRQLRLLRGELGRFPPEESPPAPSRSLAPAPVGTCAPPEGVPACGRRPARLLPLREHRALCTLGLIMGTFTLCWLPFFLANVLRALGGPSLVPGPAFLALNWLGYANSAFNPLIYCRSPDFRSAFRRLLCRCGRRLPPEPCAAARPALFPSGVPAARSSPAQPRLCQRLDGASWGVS
How it was run: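 Membranes from SK-N-MC cells pretreated with isoproterenol and 8-bromo-cAMP were used in a radioligand competitive displacement binding assay. Binding was read by filter-based scintillation counting 1 hour after dosing. Primary screening was in duplicate at 25 uM, with concentration series in follow-up.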

[3] = target: human Endothelin Receptor Type A (ETA), EDNRA (gene 1909) (UniProt P25101); assay: NVS_GPCR_hETA: NovaScreen (NVS) G Protein-Coupled Receptor Assay for human Endothelin Receptor Type A (ETA) (AID 2283265)
Chain of human Endothelin Receptor Type A (ETA), EDNRA (gene 1909) (P25101 whole entry, looked up): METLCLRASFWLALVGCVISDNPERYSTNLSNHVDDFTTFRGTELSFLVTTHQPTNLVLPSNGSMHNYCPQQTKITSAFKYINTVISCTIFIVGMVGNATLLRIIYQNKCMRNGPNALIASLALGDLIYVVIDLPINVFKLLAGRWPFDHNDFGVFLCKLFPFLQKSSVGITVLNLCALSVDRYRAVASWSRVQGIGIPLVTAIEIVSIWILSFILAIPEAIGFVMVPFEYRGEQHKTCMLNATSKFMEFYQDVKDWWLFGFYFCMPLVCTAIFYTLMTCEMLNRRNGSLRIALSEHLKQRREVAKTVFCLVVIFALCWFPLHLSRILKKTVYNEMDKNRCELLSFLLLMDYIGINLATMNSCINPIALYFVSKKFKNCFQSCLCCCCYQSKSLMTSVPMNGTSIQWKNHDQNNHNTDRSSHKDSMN
How it was run: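 Cell-free radioligand displacement using SH-SY5Y-derived protein, 3 h incubation, filter-based scintillation counting. Primary screen in duplicate at 25 uM; actives then run in concentration-response up to 50 uM; loss of binding fitted versus DMSO.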

[4] = target: human Histamine 1 Receptor (H1), HRH1 (gene 3269) (UniProt P35367); assay: NVS_GPCR_hH1: NovaScreen (NVS) G Protein-Coupled Receptor Assay for human Histamine 1 Receptor (H1) (AID 2283268)
How it was run: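 Cell-free radioligand displacement at human H1 receptor, 1 h, filter scintillation counting; primary screen 25 uM in duplicate, hits in concentration series; loss of binding fitted vs DMSO.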

[5] = target: Muscarinic acetylcholine receptor M5 (Homo sapiens) (UniProt P08912); assay: NVS_GPCR_hM5: NovaScreen (NVS) G Protein-Coupled Receptor Assay for human Muscarinic, M5 Receptor (AID 2283275)
How it was run: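 Radioligand displacement on CHO-derived membrane preparations, 1 h, filter-based scintillation counting. Single-concentration duplicate screen at 25 uM; hits (e.g. 30% inhibition) retested in singleton concentration-response up to 50 uM. Loss of binding fitted versus DMSO.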

[6] = target: human Neuropeptide Receptor Y1 (NPY1), NPY1R (gene 4886) (UniProt P25929); assay: NVS_GPCR_hNPY1: NovaScreen (NVS) G Protein-Coupled Receptor Assay for human Neuropeptide Receptor Y1 (NPY1) (AID 2283276)
How it was run: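 Cell-free radioligand binding using receptor extracted from SK-N-MC cells, 1 h incubation, filter-based scintillation counting. Primary screen single concentration 25 uM in duplicate; actives followed in concentration series. Loss of bound signal scored versus DMSO.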

[7] = target: human Adenosine A2a Receptor (AdoRA2a), ADORA2A (gene 135) (UniProt P29274); assay: NVS_GPCR_hAdoRA2a: NovaScreen (NVS) G Protein-Coupled Receptor Assay for human Adenosine A2a Receptor (AdoRA2a) (AID 2283256)
Chain of human Adenosine A2a Receptor (AdoRA2a), ADORA2A (gene 135) (P29274 whole entry, looked up): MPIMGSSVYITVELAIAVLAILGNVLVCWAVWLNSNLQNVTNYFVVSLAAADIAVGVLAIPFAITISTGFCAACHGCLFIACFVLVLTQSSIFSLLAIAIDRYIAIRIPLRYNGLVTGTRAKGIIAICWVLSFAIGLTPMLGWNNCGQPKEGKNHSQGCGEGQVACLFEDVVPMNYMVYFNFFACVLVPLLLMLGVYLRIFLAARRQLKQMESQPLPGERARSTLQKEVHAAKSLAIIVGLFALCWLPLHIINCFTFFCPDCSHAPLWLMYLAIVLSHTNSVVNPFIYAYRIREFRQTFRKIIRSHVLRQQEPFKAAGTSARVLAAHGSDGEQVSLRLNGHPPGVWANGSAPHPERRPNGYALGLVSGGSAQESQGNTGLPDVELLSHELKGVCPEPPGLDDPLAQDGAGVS
How it was run: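 Radioligand displacement on HEK293-derived membrane protein, cell-free; filter-based scintillation counting 1.5 hours after dosing, loss of signal vs DMSO. Single-point duplicate screen at 25 uM, actives retested in concentration series.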

[8] = target: human Adrenergic, Alpha 2A Receptor (Adra2A), ADRA2A (gene 150) (UniProt P08913); assay: NVS_GPCR_hAdra2A: NovaScreen (NVS) G Protein-Coupled Receptor Assay for human Adrenergic, Alpha 2A Receptor (Adra2A) (AID 2283257)
How it was run: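 Radioligand filter-binding was run on HT29-derived membranes, cell-free, read by scintillation counting 1 h after dosing. Primary screening was in duplicate at 25 uM, with concentration series in follow-up. Loss of signal versus DMSO indicates displacement.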

[9] = target: human Adrenergic, Beta 1 Receptor (Adrb1), ADRB1 (gene 153) (UniProt P08588); assay: NVS_GPCR_hAdrb1: NovaScreen (NVS) G Protein-Coupled Receptor Assay for human Adrenergic, Beta 1 Receptor (Adrb1) (AID 2283258)
Chain of human Adrenergic, Beta 1 Receptor (Adrb1), ADRB1 (gene 153) (P08588 whole entry, looked up): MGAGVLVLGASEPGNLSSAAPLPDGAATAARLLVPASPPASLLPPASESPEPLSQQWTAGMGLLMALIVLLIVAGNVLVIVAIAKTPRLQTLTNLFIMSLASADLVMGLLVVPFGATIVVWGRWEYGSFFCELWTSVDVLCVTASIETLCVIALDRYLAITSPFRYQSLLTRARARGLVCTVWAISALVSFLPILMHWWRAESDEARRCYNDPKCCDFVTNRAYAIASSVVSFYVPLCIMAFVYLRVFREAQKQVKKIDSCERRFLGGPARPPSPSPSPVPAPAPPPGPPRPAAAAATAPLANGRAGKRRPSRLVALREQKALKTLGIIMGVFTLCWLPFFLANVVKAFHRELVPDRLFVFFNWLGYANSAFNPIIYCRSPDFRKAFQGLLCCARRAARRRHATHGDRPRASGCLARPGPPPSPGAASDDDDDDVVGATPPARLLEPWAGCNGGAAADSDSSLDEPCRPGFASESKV
How it was run: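 Cell-free radioligand displacement on receptor from human neuroepithelioma cells; 2 h after dosing, filter-based scintillation counting. Primary screen in duplicate at 25 uM, actives retested in concentration series; loss of signal vs DMSO baseline.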

[10] = target: human Adrenergic, Alpha 2c Receptor (Adra2C), ADRA2C (gene 152) (UniProt P18825); assay: NVS_GPCR_hAdra2C: NovaScreen (NVS) G Protein-Coupled Receptor Assay for human Adrenergic, Alpha 2c Receptor (Adra2C) (AID 2283259)
How it was run: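 Radioligand binding on Sf9-expressed receptor membranes, 1 h after chemical dosing, filter-based scintillation read-out. Loss of binding fitted positively versus DMSO; primary duplicate screen at 25 uM, actives retested in concentration series.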

[11] = target: Beta-2 adrenergic receptor (Homo sapiens) (UniProt P07550); assay: NVS_GPCR_hAdrb2: NovaScreen (NVS) G Protein-Coupled Receptor Assay for human Adrenergic, Beta 2 Receptor (Adrb2) (AID 2283261)
Chain of Beta-2 adrenergic receptor (Homo sapiens) (P07550 whole entry, looked up): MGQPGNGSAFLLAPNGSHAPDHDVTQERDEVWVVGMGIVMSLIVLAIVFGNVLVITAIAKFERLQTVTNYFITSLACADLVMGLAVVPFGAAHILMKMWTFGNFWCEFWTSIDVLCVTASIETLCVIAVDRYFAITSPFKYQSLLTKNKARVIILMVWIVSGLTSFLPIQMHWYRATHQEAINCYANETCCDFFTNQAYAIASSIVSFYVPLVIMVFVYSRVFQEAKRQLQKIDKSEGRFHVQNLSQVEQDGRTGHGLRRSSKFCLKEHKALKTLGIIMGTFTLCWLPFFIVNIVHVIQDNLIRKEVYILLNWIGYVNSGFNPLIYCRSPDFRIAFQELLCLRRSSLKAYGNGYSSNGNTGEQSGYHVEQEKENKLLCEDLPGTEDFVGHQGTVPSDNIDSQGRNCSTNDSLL
How it was run: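 Filter-based radioligand binding using receptor prepared from CHO cells, 1 h incubation, scintillation counting. Primary screen in duplicate at 25 uM, actives retested in concentration series; loss of binding relative to DMSO.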

[12] = target: human Dopamine Receptor D4.4 (DRD4.4), DRD4 (gene 1815) (UniProt P21917); assay: NVS_GPCR_hDRD4.4: NovaScreen (NVS) G Protein-Coupled Receptor Assay for human Dopamine Receptor D4.4 (DRD4.4) (AID 2283264)
Chain of human Dopamine Receptor D4.4 (DRD4.4), DRD4 (gene 1815) (P21917 whole entry, looked up): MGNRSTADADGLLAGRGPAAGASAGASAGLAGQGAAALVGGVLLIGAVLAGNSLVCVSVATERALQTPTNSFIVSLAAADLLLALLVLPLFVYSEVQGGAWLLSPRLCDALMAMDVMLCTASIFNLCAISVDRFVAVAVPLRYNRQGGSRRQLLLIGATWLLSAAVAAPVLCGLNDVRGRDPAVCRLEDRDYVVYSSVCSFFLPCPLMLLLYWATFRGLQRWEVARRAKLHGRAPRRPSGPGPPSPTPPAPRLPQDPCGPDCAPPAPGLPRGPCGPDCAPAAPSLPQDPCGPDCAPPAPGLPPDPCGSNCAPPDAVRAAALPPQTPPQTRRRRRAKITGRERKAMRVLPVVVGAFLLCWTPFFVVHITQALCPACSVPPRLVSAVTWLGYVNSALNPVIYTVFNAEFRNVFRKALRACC
How it was run: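 Radioligand displacement on human DRD4.4 from CHO-derived membranes, 1 hour incubation, bound counts read by filtration and scintillation. Primary screen in duplicate at 25 uM; actives followed up in concentration series.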

[13] = target: human Endothelin Receptor Type B (ETB), EDNRB (gene 1910) (UniProt P24530); assay: NVS_GPCR_hETB: NovaScreen (NVS) G Protein-Coupled Receptor Assay for human Endothelin Receptor Type B (ETB) (AID 2283267)
How it was run: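 Human astrocytoma cell membranes; radioligand competitive binding read by filter scintillation counting 4 hours after dosing. Single-concentration duplicate screen at 25 uM, then singleton concentration-response up to 50 uM; loss of signal versus DMSO.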

[14] = target: Muscarinic acetylcholine receptor M1 (Homo sapiens) (UniProt P11229); assay: NVS_GPCR_hM1: NovaScreen (NVS) G Protein-Coupled Receptor Assay for human Muscarinic, M1 Receptor (AID 2283270)
How it was run: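 Cell-free radioligand displacement using membrane protein extracted from CHO cells, read by filter-based scintillation counting 1 h after dosing. Loss of bound signal fitted versus DMSO; primary screen single concentration 25 uM in duplicate, actives followed by concentration series.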

[15] = target: Muscarinic acetylcholine receptor M3 (Homo sapiens) (UniProt P20309); assay: NVS_GPCR_hM3: NovaScreen (NVS) G Protein-Coupled Receptor Assay for human Muscarinic, M3 Receptor (AID 2283272)
Chain of Muscarinic acetylcholine receptor M3 (Homo sapiens) (P20309 whole entry, looked up): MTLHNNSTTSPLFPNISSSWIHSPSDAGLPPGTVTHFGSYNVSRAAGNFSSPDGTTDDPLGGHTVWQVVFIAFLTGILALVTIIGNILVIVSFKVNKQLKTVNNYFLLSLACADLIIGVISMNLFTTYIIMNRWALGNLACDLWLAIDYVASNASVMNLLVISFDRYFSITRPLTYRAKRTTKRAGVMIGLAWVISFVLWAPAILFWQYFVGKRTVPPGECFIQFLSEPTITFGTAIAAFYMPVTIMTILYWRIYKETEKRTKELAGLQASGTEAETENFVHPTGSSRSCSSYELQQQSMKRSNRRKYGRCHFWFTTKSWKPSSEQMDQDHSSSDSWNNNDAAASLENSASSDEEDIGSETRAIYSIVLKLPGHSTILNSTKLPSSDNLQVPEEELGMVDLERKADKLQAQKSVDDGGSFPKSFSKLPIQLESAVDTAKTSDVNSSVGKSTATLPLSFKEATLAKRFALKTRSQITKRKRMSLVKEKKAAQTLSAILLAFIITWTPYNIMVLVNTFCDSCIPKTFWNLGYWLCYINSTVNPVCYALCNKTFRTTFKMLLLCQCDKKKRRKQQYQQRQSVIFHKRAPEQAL
How it was run: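 Radioligand displacement binding on human M3 receptor in CHO-derived membranes, 1 h incubation, filter-based scintillation counting. Primary screen in duplicate at 25 uM; actives followed up in concentration series; loss of signal versus DMSO.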

[16] = target: human Muscarinic, M4 Receptor, CHRM4 (gene 1132) (UniProt P08173); assay: NVS_GPCR_hM4: NovaScreen (NVS) G Protein-Coupled Receptor Assay for human Muscarinic, M4 Receptor (AID 2283274)
Chain of human Muscarinic, M4 Receptor, CHRM4 (gene 1132) (P08173 whole entry, looked up): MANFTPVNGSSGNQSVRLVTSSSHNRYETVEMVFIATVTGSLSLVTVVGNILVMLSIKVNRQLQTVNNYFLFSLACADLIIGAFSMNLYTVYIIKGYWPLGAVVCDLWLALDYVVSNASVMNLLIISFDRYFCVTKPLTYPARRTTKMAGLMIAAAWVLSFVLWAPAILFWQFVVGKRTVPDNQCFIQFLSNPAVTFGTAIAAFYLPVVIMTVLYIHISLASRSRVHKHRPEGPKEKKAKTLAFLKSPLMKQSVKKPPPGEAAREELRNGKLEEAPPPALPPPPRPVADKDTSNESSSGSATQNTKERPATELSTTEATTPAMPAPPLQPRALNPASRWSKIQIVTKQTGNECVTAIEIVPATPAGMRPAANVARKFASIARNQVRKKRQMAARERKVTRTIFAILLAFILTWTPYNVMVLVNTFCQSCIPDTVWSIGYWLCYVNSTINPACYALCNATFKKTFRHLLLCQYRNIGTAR
How it was run: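 Cell-free radioligand displacement using CHO-derived human M4 receptor protein, 1 h after dosing; bound radioactivity by filtration and scintillation counting. Primary screen single 25 uM duplicate, actives followed in concentration series.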

[17] = target: D(1A) dopamine receptor (Homo sapiens) (UniProt P21728); assay: NVS_GPCR_hDRD1: NovaScreen (NVS) G Protein-Coupled Receptor Assay for human Dopamine Receptor D1 (DRD1) (AID 2283269)
Chain of D(1A) dopamine receptor (Homo sapiens) (P21728 whole entry, looked up): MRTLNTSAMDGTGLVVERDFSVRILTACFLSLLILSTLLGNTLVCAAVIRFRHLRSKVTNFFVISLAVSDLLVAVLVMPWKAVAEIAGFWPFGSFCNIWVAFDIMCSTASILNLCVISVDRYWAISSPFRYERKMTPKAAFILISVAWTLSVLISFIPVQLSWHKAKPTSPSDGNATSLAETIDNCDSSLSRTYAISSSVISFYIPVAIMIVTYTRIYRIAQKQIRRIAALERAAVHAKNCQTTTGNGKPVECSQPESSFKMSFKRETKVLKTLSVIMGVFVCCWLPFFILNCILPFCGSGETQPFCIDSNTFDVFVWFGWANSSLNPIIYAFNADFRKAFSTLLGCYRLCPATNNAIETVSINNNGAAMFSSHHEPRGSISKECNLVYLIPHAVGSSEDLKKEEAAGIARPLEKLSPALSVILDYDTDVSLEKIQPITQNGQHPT
How it was run: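 Radioligand displacement binding on membranes/protein extracted from HEK293 expressing human D1, cell-free; read 1 h after dosing by filter-based scintillation counting. Primary screen in duplicate at 25 uM, actives followed up in concentration series; signal loss versus DMSO baseline.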

[18] = target: Muscarinic acetylcholine receptor M2 (Homo sapiens) (UniProt P08172); assay: NVS_GPCR_hM2: NovaScreen (NVS) G Protein-Coupled Receptor Assay for human Muscarinic, M2 Receptor (AID 2283273)
Chain of Muscarinic acetylcholine receptor M2 (Homo sapiens) (P08172 whole entry, looked up): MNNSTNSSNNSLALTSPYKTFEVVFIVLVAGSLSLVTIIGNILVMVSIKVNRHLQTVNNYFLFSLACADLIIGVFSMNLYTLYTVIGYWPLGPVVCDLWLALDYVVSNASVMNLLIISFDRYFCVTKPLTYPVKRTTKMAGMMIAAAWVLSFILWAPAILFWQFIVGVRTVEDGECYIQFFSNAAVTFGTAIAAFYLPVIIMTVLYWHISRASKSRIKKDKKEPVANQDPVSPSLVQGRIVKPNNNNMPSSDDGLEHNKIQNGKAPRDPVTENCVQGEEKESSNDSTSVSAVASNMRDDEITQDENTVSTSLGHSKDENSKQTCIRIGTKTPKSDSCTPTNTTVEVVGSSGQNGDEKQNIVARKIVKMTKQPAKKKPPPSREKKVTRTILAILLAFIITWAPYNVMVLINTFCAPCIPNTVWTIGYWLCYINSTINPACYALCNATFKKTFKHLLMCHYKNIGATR
How it was run: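 Radioligand displacement on human M2 receptor membranes from CHO cells, 1 h incubation, filtration with scintillation counting. Primary screen in duplicate at 25 uM; actives retested in concentration series; loss of signal fitted versus DMSO.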

[19] = target: Neuropeptide Y receptor type 2 (Homo sapiens) (UniProt P49146); assay: NVS_GPCR_hNPY2: NovaScreen (NVS) G Protein-Coupled Receptor Assay for human Neuropeptide Receptor Y2 (NPY2) (AID 2283277)
How it was run: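 Radioligand binding on membranes extracted from SK-N-MC cells, cell-free, read 1 h after dosing by filter-based scintillation counting. Loss of signal vs DMSO. Primary screen in duplicate at 25 uM; actives followed up in concentration-response up to 50 uM.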

[20] = target: Type-1 angiotensin II receptor (Homo sapiens) (UniProt P30556); assay: NVS_GPCR_hAT1: NovaScreen (NVS) G Protein-Coupled Receptor Assay for human Angiotensin II receptor type 1 (AT1) (AID 2283263)
How it was run: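 Membranes from KAN-TS cells; radioligand competitive displacement, 3 h, filtration and scintillation counting. Single-point duplicate screen at 25 uM, then concentration-response up to 50 uM for hits; loss of signal fitted versus DMSO.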

Measured: AC50

Cc1ccc(S(=O)(=O)O)cc1C
inactive: [1]

CCn1nc(Cc2ccccc2)cc1C1CCN(C[C@H]2C[C@H](N(C)[C@@H](C(=O)O)C(C)C)C[C@@H]2c2cccc(F)c2)CC1
inactive: [2]

CC[C@H](C)C(=O)O[C@H]1C[C@@H](C)C=C2C=C[C@H](C)[C@H](CC[C@@H]3C[C@@H](O)CC(=O)O3)[C@H]21
inactive: [3]

Cn1c(=O)cc(Oc2ccc(F)cc2F)c2cnc(NCC(C)(C)O)nc21
active: [4] 6.95 µM

CN(C)c1ccc(N=NS(=O)(=O)O)cc1
inactive: [5] | [6]

Cc1[nH]cnc1C[C@H]1CCc2c(C)c3ccccc3n2C1=O
active: [7] 22.2 µM | [8] 0.56 µM | [9] 1.04 µM | [10] 5.39 µM | [11] 1.39 µM | [12] 18.4 µM | [4] 4.88 µM | [15] 15.5 µM | [5] 11.9 µM
inactive: [13] | [14] | [1] | [16]

CNS(=O)(=O)c1cc(C(=O)N2CCC(CCN3C4CCC3CC(n3c(C)nc5ccccc53)C4)(c3cccc(F)c3)CC2)c(Cl)cc1F (centres undefined)
active: [17] 15.8 µM | [18] 9.16 µM
inactive: [5]

CCCCCCc1ccc(O)cc1O
active: [9] 25 µM | [10] 6.31 µM

CC(C)CC(C)(O)C#CC(C)(O)CC(C)C (centres undefined)
inactive: [2]

Oc1ccc2c(c1)-c1ccccc1C2
active: [7] 25 µM

CCN(C(=O)c1cc(C)cc(OC[C@H](C)Nc2ccncc2)c1)C(C)C
active: [8] 7.91 µM | [1] 5.9 µM | [15] 16.9 µM | [18] 10.6 µM | [16] 11.3 µM

CCOc1cccc(-n2cc(C(=O)N3CCN(c4cc(C(=O)O)c5ccccc5c4)CC3)nc2-c2ccc(C)cc2)c1
active: [10] 12.3 µM | [11] 6.36 µM | [4] 23.8 µM | [17] 17.1 µM | [16] 26.1 µM

Nc1ccc(Nc2ccccc2)cc1
active: [8] 9.06 µM | [3] 6.53 µM | [17] 17.6 µM | [15] 25 µM | [18] 25 µM | [16] 16.6 µM
inactive: [5]

O=C(O)CC(O)C(=O)O (centres undefined)
inactive: [8] | [18]

C=CCCCCCCCCC(=O)O
inactive: [19]

COCCOc1cc2cc(C(=O)NC3CCN(C(C)C)CC3)n(CC(=O)Nc3ccc(Cl)cn3)c2cn1
active: [8] 9.81 µM | [10] 6.54 µM
inactive: [16] | [5]

CCCN(C1CCN(C(=O)C2CCNCC2)CC1)[C@@H]1CCc2ccc(OC)cc2C1
inactive: [1]
active: [8] 17.4 µM | [4] 12.1 µM | [14] 0.00229 µM | [15] 0.00453 µM | [18] 0.00539 µM | [16] 0.00683 µM | [5] 0.0807 µM

O=P(OC(CCl)CCl)(OC(CCl)CCl)OC(CCl)CCl
inactive: [17]
active: [4] 19.8 µM

O=c1[nH]c2ccc(S(=O)CCN3CCC(Cc4ccc(F)cc4)CC3)cc2o1 (centres undefined)
active: [8] 0.837 µM | [10] 1.96 µM | [12] 2.51 µM | [4] 0.522 µM | [17] 1.23 µM

O=C1CCCCCN1
inactive: [3]

CCOC(=O)c1ccc(C2CCC(NC[C@H](O)COc3ccc(O)c(NS(C)(=O)=O)c3)CC2)cc1 (some centres undefined)
active: [7] 12.1 µM | [8] 31.1 µM | [9] 1.84 µM | [10] 7.95 µM | [11] 0.24 µM | [2] 7.77 µM | [12] 11.3 µM | [4] 18.6 µM | [17] 21.9 µM | [14] 12.7 µM | [15] 18 µM | [18] 4.31 µM | [16] 11.9 µM | [5] 3.42 µM

CC(C)c1cccc(C(C)C)c1N1C(=O)c2ccc(O)cc2C1=O
inactive: [19]

COc1cccc(-c2ccc(/C=C\CN3CCCCCC3)cc2Cl)c1
inactive: [2]
active: [8] 8.54 µM | [9] 22.6 µM | [10] 0.401 µM | [11] 26.4 µM | [12] 10.2 µM | [4] 11.1 µM | [17] 12.6 µM | [14] 5.57 µM | [1] 14.5 µM | [15] 2.41 µM | [18] 0.427 µM | [16] 1.22 µM | [5] 6.57 µM

CCc1cc(SCc2sc(-c3ccc(C(F)(F)F)cc3)nc2CN2CCN(c3ccc(OC)cc3)CC2)ccc1OCC(=O)O
inactive: [11]
active: [10] 2.63 µM | [20] 9.64 µM | [12] 6.77 µM | [4] 25 µM | [17] 11.5 µM | [1] 37.3 µM | [16] 35.7 µM | [5] 9.13 µM
